# Tests used:
# Experiment in all cases: yeast three-hybrid, YBZ-1, SC-Leu-His + 0.5 mM 3-AT, 4 days
# Conditions in all cases: tags: N-Gal4 AD-HA kept; label: inside an RPR1-promoter hybrid RNA with tandem MS2 sites; ssRNA
# [1] = target: PUM1 PUF domain R7-RSG (Homo sapiens, UniProt Q14671 828-1176, S1079R;N1080S;E1083G)
# How it was run: (§1)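 Sequencing with Illumina followed PCR amplification of the repeat regions from transformants grown four days on SC-Leu (input) or SC-Leu-His + 0.5 mM 3-AT (selection). The transformants were strain YBZ-1 with a LexA–MS2 coat fusion and a HIS3 reporter, carrying Pumilio-1 PUF domain libraries and matching RNA elements. The interaction score is the log change in variant frequency from input to selection, computed in log2 with a pseudocount of 1 for absent variants.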
# [2] = target: PUM1 PUF domain R7-RSN (Homo sapiens, UniProt Q14671 828-1176, S1079R;N1080S;E1083N)
# How it was run: as §1
# [3] = target: PUM1 PUF domain R8-LYG (Homo sapiens, UniProt Q14671 828-1176, N1122L;Q1126G)
# How it was run: as §1
# [4] = target: PUM1 PUF domain R8-RHI (Homo sapiens, UniProt Q14671 828-1176, N1122R;Y1123H;Q1126I)
# How it was run: as §1
# [5] = target: T1, PUM1 PUF domain R6-VYG (Homo sapiens, UniProt Q14671 828-1176, N1043V;Q1047G)
# T1 sequence: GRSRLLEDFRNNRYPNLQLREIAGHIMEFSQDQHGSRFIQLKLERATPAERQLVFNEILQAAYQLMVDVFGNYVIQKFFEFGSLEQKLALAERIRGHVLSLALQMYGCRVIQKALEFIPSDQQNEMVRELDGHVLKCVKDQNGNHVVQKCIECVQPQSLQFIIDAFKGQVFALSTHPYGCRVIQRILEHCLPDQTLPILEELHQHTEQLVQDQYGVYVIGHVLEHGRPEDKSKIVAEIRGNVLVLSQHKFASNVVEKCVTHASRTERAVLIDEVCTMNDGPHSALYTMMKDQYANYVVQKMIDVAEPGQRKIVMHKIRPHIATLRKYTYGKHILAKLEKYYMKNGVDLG
# How it was run: as §1
# [6] = target: PUM1 PUF domain R3-RNP (Homo sapiens, UniProt Q14671 828-1176, C935R;R936N;Q939P)
# How it was run: as §1
# [7] = target: PUM1 PUF domain R4-DYG (Homo sapiens, UniProt Q14671 828-1176, N971D;H972Y;Q975G)
# How it was run: as §1
# [8] = target: PUM1 PUF domain R1-GCR (Homo sapiens, UniProt Q14671 828-1176, S863G;R864C;Q867R)
# How it was run: as §1
# [9] = target: PUM1 PUF domain R5-GFY (Homo sapiens, UniProt Q14671 828-1176, C1007G;R1008F;Q1011Y)
# How it was run: as §1
# [10] = target: PUM1 PUF domain R5-FKR (Homo sapiens, UniProt Q14671 828-1176, C1007F;R1008K;Q1011R)
# How it was run: as §1
sequence,measurement,setting,value
GGCUAGAACUAGUGGAUCCCCCGGCGCCCGGCGGCUCGAGCCCGGGUAAGUUUAAAUAGUCUGCAUGCCGCCGGGCGCCAUGCCUGCAGGUCGACUCUAGAAAACAUG,binding signal,[1],2.86 log2 enrichment (interaction score)
same,binding signal,[2],3.1 log2 enrichment (interaction score)
GGCUAGAACUAGUGGAUCCCCCGGCGCCCGGCGGCUCGAGCCCGGGUAAGCGUAAAUAGUCUGCAUGCCGCCGGGCGCCAUGCCUGCAGGUCGACUCUAGAAAACAUG,binding signal,[3],2.57 log2 enrichment (interaction score)
same,binding signal,[4],5.37 log2 enrichment (interaction score)
GGCUAGAACUAGUGGAUCCCCCGGCGCCCGGCGGCUCGAGCCCGGGUAAGUGAAAAUAGUCUGCAUGCCGCCGGGCGCCAUGCCUGCAGGUCGACUCUAGAAAACAUG,binding signal,[5],5.61 log2 enrichment (interaction score)
GGCUAGAACUAGUGGAUCCCCCGGCGCCCGGCGGCUCGAGCCCGGGUAAGUGUAAUUAGUCUGCAUGCCGCCGGGCGCCAUGCCUGCAGGUCGACUCUAGAAAACAUG,binding signal,[6],4.2 log2 enrichment (interaction score)
GGCUAGAACUAGUGGAUCCCCCGGCGCCCGGCGGCUCGAGCCCGGGUAAGUGUAUAUAGUCUGCAUGCCGCCGGGCGCCAUGCCUGCAGGUCGACUCUAGAAAACAUG,binding signal,[7],6.59 log2 enrichment (interaction score)
GGCUAGAACUAGUGGAUCCCCCGGCGCCCGGCGGCUCGAGCCCGGGUAAGUGUAAAUUGUCUGCAUGCCGCCGGGCGCCAUGCCUGCAGGUCGACUCUAGAAAACAUG,binding signal,[8],1.58 log2 enrichment (interaction score)
GGCUAGAACUAGUGGAUCCCCCGGCGCCCGGCGGCUCGAGCCCGGGUAAGUGUUAAUAGUCUGCAUGCCGCCGGGCGCCAUGCCUGCAGGUCGACUCUAGAAAACAUG,binding signal,[9],2.65 log2 enrichment (interaction score)
same,binding signal,[10],2.17 log2 enrichment (interaction score)
GGCUAGAACUAGUGGAUCCCCCGGCGCCCGGCGGCUCGAGCCCGGGUAAGUGUACAUAGUCUGCAUGCCGCCGGGCGCCAUGCCUGCAGGUCGACUCUAGAAAACAUG,binding signal,[7],5.37 log2 enrichment (interaction score)

# From article PMC8384837, “Expanding the binding specificity for RNA recognition by a PUF domain”
